Records with an inconclusive call do not appear. Activity calls are given as the source filed them.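 The calls were made as follows, unless noted: active = thallium flux through the channel raised or lowered by more than 3 SD from vehicle-only wells, actives on both sides; inactive = the rest.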

Experiment [1] addresses ATP-dependent translocase ABCB1 (Homo sapiens) (UniProt P08183). The experiment is described as follows: P-glycoprotein substrate transport blockade – cell-based (AID 377; in the data active = fluorescence slope change above about 50%). Conditions: MDR1-expressing cells, fluorescent substrate accumulation slope; stronger effect = higher value; concentration not given here.
Experiment [2] is described as follows: blockers of polyQ-driven CASP3 activation – cell-based (AID 1583). To be noted: polyglutamine-induced caspase-3 activation, cell assay; stronger effect = higher value;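 tested at 10 µM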.
Experiment [3] is described as follows: compounds altering viability of human ES cells (AID 493140; call rule not given here;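 also: cells exposed to compounds for four days before counting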). To be noted: human embryonic stem cell survival screen; stronger effect = higher value.
In experiment [4] the test system is Neuropilin-2 / VEGF-C interaction (human). The experiment is described as follows: small molecules blocking Neuropilin-2/VEGF-C interaction – biochemical, microplate binding format, z-score (AID 743281; call rule not given here). To be noted: microplate NRP2/VEGF-C binding assay; stronger effect = lower value.
Experiment [5] in a line: viability loss in pontine glioma line – cell-based, JHH-DIPG-1, MIPE4.0, CellTiter-Glo, qHTS, dose response (AID 1347062; cut-off not given, nearly all actives have AC50 up to about 27 µM;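 as to AC50: cells exposed to compound for two days before readout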). Conditions: JHH-DIPG-1 viability, CellTiter-Glo ATP luminescence.
Experiment [6] is described as follows: growth inhibition of DIPG cells – cell-based, MIPE4.0 library, CellTiter-Glo luminescence, qHTS (AID 1347066; cut-off not given, nearly all actives have AC50 up to about 30 µM;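 also: cells exposed to compound for 48 hours before readout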). To be noted: SU-DIPG-VI viability, CellTiter-Glo ATP luminescence. (Cellular ATP, detected with luciferase, serves as a proxy for viable cell number.)
For experiment [7], the system named is F380Y/beta1. The experiment is described as follows: BK channel mutant inhibitors and activators – cell-based, U2OS BacMam, thallium flux, beta subunits, selectivity assay, profiling panel (AID 1259406).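 Also: initial slope of Thallos dye fluorescence rise after thallium is added; log ratio against the mean of 0.3% DMSO vehicle wells on the same plate.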 Conditions: U2OS BacMam BK variants, at 30 µM.
The test system of experiment [8] is F380Y/beta4. The experiment is described as above. To be noted: U2OS BacMam BK variants, at 30 µM.
In experiment [9] the test system is R275C/beta4. The description is as above. To be noted: U2OS BacMam BK variants, at 30 µM.
Experiment [10] deals with R275C/Slo1WT/beta2. The experiment is described as above. Conditions: U2OS BacMam BK variants, at 30 µM.
The nature of experiment [11]: compounds altering circadian rhythm period length – cell-based, LOPAC library, luminescence reporter (AID 2774; call rule not given here;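 also: values are relative to mean of DMSO wells on each plate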). Conditions: circadian reporter cells, at 7 µM, actives lie on both sides.
Experiment [12] in a line: blockers of cellular phospholipid synthesis – cell-based, LOPAC library, screen 4, primary screen (AID 1347384; call rule not given here). Conditions: animal cells, phospholipid biosynthesis inhibition screen; at 10 µM.
A short description of experiment [13]: compounds altering HSF1 focus formation in cells – imaging, Selleck Cancer Library (AID 1347162; in the data active = plate-normalised HSF1 focus index below about 0.46). To be noted: human cells, HSF1 nuclear foci imaging, at 10 µM; SSMD: measured here: HSF1 foci SSMD mean; cell count: measured here: cell number; plate-normalised HSF1 focus index: stronger effect = lower value.

Sequence of ATP-dependent translocase ABCB1 (Homo sapiens) (P08183 whole entry, looked up): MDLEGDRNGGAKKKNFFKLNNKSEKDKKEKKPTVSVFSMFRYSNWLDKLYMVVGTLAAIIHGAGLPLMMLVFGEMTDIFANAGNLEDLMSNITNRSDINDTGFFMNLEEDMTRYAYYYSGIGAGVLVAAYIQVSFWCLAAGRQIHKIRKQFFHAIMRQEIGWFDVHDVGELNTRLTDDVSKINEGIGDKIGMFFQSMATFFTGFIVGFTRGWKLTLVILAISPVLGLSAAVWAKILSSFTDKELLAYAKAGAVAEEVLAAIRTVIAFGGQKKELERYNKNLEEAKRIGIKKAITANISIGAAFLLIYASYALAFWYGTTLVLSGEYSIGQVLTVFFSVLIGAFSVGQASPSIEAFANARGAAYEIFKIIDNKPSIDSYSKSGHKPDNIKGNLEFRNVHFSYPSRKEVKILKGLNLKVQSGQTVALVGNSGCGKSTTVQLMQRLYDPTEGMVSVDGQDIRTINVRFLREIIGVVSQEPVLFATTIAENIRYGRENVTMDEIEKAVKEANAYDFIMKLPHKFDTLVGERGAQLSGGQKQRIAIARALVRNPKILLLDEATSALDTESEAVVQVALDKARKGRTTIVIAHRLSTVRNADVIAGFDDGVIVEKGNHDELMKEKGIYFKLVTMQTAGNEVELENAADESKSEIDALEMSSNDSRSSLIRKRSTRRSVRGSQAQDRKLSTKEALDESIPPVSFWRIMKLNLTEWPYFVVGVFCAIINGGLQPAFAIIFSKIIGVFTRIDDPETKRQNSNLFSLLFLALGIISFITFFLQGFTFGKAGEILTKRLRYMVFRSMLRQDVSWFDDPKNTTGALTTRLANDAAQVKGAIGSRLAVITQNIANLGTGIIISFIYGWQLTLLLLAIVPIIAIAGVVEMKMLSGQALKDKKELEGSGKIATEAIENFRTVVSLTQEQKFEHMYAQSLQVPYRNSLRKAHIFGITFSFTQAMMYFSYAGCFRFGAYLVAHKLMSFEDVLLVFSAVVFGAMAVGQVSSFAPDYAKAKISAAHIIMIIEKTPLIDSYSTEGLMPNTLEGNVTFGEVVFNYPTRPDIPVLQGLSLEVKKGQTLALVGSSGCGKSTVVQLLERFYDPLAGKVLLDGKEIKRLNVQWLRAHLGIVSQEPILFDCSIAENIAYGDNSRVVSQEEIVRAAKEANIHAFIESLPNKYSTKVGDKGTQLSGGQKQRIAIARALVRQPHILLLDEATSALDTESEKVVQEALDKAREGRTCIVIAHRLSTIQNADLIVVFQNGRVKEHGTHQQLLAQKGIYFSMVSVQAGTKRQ

Regarding `COc1ccc2c3c1O[C@H]1C[C@@H](O)C=C[C@@]31CCN(C)C2`, the fluorescence slope change in experiment [1] was 9.8% (inactive). The inhibition in [2] was -3.14%. In addition, the survival in experiment [3] is 11.9 (inactive). Also, the z-score in [4] was 0.00606 (inactive). The outcome in experiment [5] and in [6] was inactive.

Take `CC1(C)S[C@@H]2[C@H](NC(=O)[C@H](N)c3ccc(O)cc3)C(=O)N2[C@H]1C(=O)O`: the survival in [3] is 6.33 (inactive). In addition, the log fold change Tl+ flux in experiment [7] is 0.0448 (inactive); in experiment [8] it was -0.0174 (inactive); in [9], 0.0282 (inactive); in experiment [10] it was 0.0404 (inactive).

For the compound `CN(C)CCC(c1ccc(Cl)cc1)c1ccccn1` (stereo unspecified), the fluorescence slope change in experiment [1] was 220% (active). In addition, the inhibition in experiment [2] is -45.4%. Besides, in experiment [11], the period change was -0.5 h (inactive). Moreover, the survival in [3] was 24.1 (inactive). Besides, in experiment [4], the z-score was 0.208 (inactive). For the same compound, the call in [12] was inactive. For the same compound, the log fold change Tl+ flux in experiment [7] was -0.0189 (inactive); in experiment [8] it was 0.0511 (inactive); in experiment [9] it was 0.0326 (inactive); in experiment [10] it was 0.0403 (inactive).

Regarding `CNCCC=C1c2ccccc2CCc2ccccc21`, the fluorescence slope change in experiment [1] is 145% (active). Further, the inhibition in experiment [2] turned out to be 16.9%. Moreover, the period change in [11] is 0.025 h (inactive). For the same compound, in experiment [3], the survival was 3.42 (inactive). Moreover, the call in experiment [12] was inactive. Also, the log fold change Tl+ flux in experiment [7] was 0.0784 (inactive); in experiment [8], 0.255 (active); in experiment [9], 0.121 (inactive); in [10], -0.0571 (inactive).

For the compound `CCC(=O)OCC(=O)[C@@]1(OC(=O)CC)[C@@H](C)C[C@H]2[C@@H]3CCC4=CC(=O)C=C[C@]4(C)[C@@]3(Cl)[C@@H](O)C[C@@]21C`, the log fold change Tl+ flux is -0.203 (active) in [7], -0.237 (active) in experiment [8], 0.0199 (inactive) in experiment [9] and -0.0376 (inactive) in [10].

In the case of `Cc1ccc(N(CC2=NCCN2)c2cccc(O)c2)cc1`, the fluorescence slope change in experiment [1] was 72.4% (active). Also, the inhibition in experiment [2] stood at 0.92%. In [11], the period change is -0.015 h (inactive). Besides, the survival in experiment [3] is 15.2 (inactive). Besides, the outcome in experiment [5], in [6] and in experiment [12] was inactive.

Take `CC[C@H](C)C(=O)O[C@H]1CCC=C2C=C[C@H](C)[C@H](CC[C@@H]3C[C@@H](O)CC(=O)O3)[C@H]21`: the period change in experiment [11] is 0.035 h (inactive). Moreover, in experiment [4], the z-score was -1.1 (inactive). Besides, the call in experiment [12] was inactive.

Consider `C[C@H](CCC(=O)O)[C@H]1CC[C@H]2[C@@H]3[C@@H](O)C[C@@H]4C[C@H](O)CC[C@]4(C)[C@H]3CC[C@]12C`, for which the survival in [3] is 4.92 (inactive). For the same compound, the AC50 in experiment [5] was 20.9 µM (active). Moreover, in experiment [6], the call was inactive. Also, the log fold change Tl+ flux in experiment [7] is 0.0488 (inactive); in [8] it was 0.0547 (inactive); in [9], -0.0188 (inactive); in experiment [10] it was -0.0131 (inactive).

As to `CCCC1O[C@@H]2C[C@H]3[C@@H]4CCC5=CC(=O)C=C[C@]5(C)[C@H]4[C@@H](O)C[C@]3(C)[C@]2(C(=O)CO)O1` (stereo partly specified), in [1], the fluorescence slope change was 56.9% (active). The period change in experiment [11] was -0.26 h (inactive). The survival in [3] is 0.833 (inactive). Further, the compound was called inactive in experiment [12]. Besides, the log fold change Tl+ flux is 0.126 (active) in experiment [7], 0.0417 (inactive) in experiment [8], 0.1 (inactive) in experiment [9] and -0.0145 (inactive) in experiment [10].

As to `C[C@]12CC[C@@H]3c4ccc(O)cc4CC[C@H]3[C@@H]1CC[C@@H]2O`, in experiment [11], the period change was 0.19 h (inactive). The survival in [3] was 11.2 (inactive). In addition, the call in experiment [6] was inactive. In [13], the SSMD was determined as 2.53, the cell count was determined as 7010 and the plate-normalised HSF1 focus index was 1.15 (inactive). In experiment [12], the compound was classed as inactive.

`CCCCC(=O)O[C@H]1CC[C@H]2[C@@H]3CCc4cc(O)ccc4[C@H]3CC[C@]12C`: the log fold change Tl+ flux in experiment [7] is -0.0484 (inactive); in [8], 0.00293 (inactive); in experiment [9] it was -0.0402 (inactive); in [10] it was 0.00597 (inactive).

In the case of `OC[C@H]1O[C@@H](Oc2cc(O)cc(/C=C/c3ccc(O)cc3)c2)[C@H](O)[C@@H](O)[C@@H]1O`, the z-score in experiment [4] was 0.265 (inactive). The result in experiment [5] and in [6] was inactive. Further, the log fold change Tl+ flux in experiment [7] is -0.0141 (inactive); in experiment [8], -0.0711 (inactive); in experiment [9], 0.00405 (inactive); in experiment [10], 0.104 (active).

On to `C#C[C@]1(OC(C)=O)CC[C@H]2[C@@H]3CCC4=CC(=O)CC[C@@H]4[C@H]3CC[C@@]21C`, for which the log fold change Tl+ flux in experiment [7] is 0.0384 (inactive); in experiment [8], -0.176 (active); in [9], -0.14 (active); in [10] it was -0.0421 (inactive).

By inhibition is commonly meant the change of the read-out against control, counted positive when it falls. The AC50 is the midpoint of the concentration-response curve, whichever way the signal moves.

These data come from PubChem BioAssay.
